{"source": "PubChem BioAssay", "note": "Unmarked numbers belong to inactive results. Active and inactive are the calls of the source. Unless noted, no stated cut-off is given here; in the data, active means nuclear beta-catenin stimulation mostly above about 4.2% (no sharp cut-off); inactive means mostly below about 10%.", "data": [{"system": "Neuropilin-2 / VEGF-C interaction (human)", "assay": "inhibitors of NRP2–VEGF-C binding, biochemical, microplate binding format, z-score (AID 743281; call rule not given here)", "settings": "microplate NRP2/VEGF-C binding assay; stronger effect = lower value", "values": [{"smiles": "CN(C)CC[C@@H](c1ccc(Br)cc1)c1ccccn1", "z-score": -0.605}, {"smiles": "CC(C(=O)O)c1ccc(CC2CCCC2=O)cc1", "note": "(centres undefined)", "z-score": -0.224}, {"smiles": "Cc1cn([C@H]2C=C[C@@H](CO)O2)c(=O)[nH]c1=O", "z-score": 0.0189}, {"smiles": "C[C@H](NC(CCc1ccccc1)C(=O)O)C(=O)N1CCC[C@H]1C(=O)O", "note": "(some centres undefined)", "z-score": 0.126}, {"smiles": "CCOC(=O)c1ncn2c1CN(C)C(=O)c1cc(F)ccc1-2", "z-score": -0.197}, {"smiles": "CC(=O)[C@]1(O)Cc2c(O)c3c(c(O)c2[C@@H](O[C@H]2C[C@H](N)[C@H](O)[C@H](C)O2)C1)C(=O)c1ccccc1C3=O", "z-score": 1.07}, {"smiles": "Cc1[nH]c(=O)c(C#N)cc1-c1ccncc1", "z-score": 0.188}, {"smiles": "CCN1CCC[C@H]1CNC(=O)c1c(O)c(Cl)cc(Cl)c1OC", "z-score": -0.335}, {"smiles": "Cc1cccc(C)c1NC(=O)C(C)N", "note": "(centres undefined)", "z-score": -0.227}, {"smiles": "Nc1nnc(-c2cccc(Cl)c2Cl)c(N)n1", "z-score": -0.624}, {"smiles": "CCN1CCCC1CNC(=O)c1cc(S(=O)(=O)CC)c(N)cc1OC", "note": "(centres undefined)", "z-score": -0.283}, {"smiles": "COc1ccccc1N1CCN(CC(O)COc2cccc3ccccc23)CC1", "note": "(centres undefined)", "z-score": 1.13}, {"smiles": "CN(C)CC[C@@H](c1ccc(Cl)cc1)c1ccccn1", "z-score": 0.0729}, {"smiles": "O=C1N(c2ccccc2)c2ccccc2C1(Cc1ccncc1)Cc1ccncc1", "z-score": -0.0491}, {"smiles": "CN(Cc1cnc2nc(N)nc(N)c2n1)c1ccc(C(=O)N[C@@H](CCC(=O)O)C(=O)O)cc1", "z-score": -1.5}, {"smiles": "Nc1ccn([C@H]2CC[C@@H](CO)O2)c(=O)n1", "z-score": 0.496}, {"smiles": "CCN1CCC[C@H]1CNC(=O)c1cc(S(N)(=O)=O)ccc1OC", "z-score": -0.132}, {"smiles": "Oc1ccc(C2CNCCc3c2cc(O)c(O)c3Cl)cc1", "note": "(centres undefined)", "z-score": 0.0254}, {"smiles": "NC1CCN(c2cccc(Cl)n2)CC1", "z-score": -0.326}, {"smiles": "COc1ccc(C2CNC(=O)C2)cc1OC1CCCC1", "note": "(centres undefined)", "z-score": 0.503}, {"smiles": "OCc1cc(C(O)CNCCCCCCOCCCCc2ccccc2)ccc1O", "note": "(centres undefined)", "z-score": -0.654}]}, {"system": "not listed separately", "assay": "stimulators of nuclear beta-catenin in C2C12, primary screen, imaging, WNT3A-conditioned medium, mouse C2C12, NPC library (AID 1117326); further: reference of the scale not given here", "settings": "at 10 µM, stronger effect = higher value", "values": [{"smiles": "CN(C)CC[C@@H](c1ccc(Br)cc1)c1ccccn1", "nuclear beta-catenin stimulation": "1.1%"}, {"smiles": "CCN(CC)CCNC(=O)c1ccc(NC(C)=O)cc1", "nuclear beta-catenin stimulation": "-1.2%"}, {"smiles": "CC(C(=O)O)c1ccc(CC2CCCC2=O)cc1", "note": "(centres undefined)", "nuclear beta-catenin stimulation": "-1.5%"}, {"smiles": "Cc1cn([C@H]2C=C[C@@H](CO)O2)c(=O)[nH]c1=O", "nuclear beta-catenin stimulation": "-0.2%"}, {"smiles": "C[C@H](NC(CCc1ccccc1)C(=O)O)C(=O)N1CCC[C@H]1C(=O)O", "note": "(some centres undefined)", "nuclear beta-catenin stimulation": "-0.9%"}, {"smiles": "CCOC(=O)c1ncn2c1CN(C)C(=O)c1cc(F)ccc1-2", "nuclear beta-catenin stimulation": "0.8%"}, {"smiles": "CC(=O)[C@]1(O)Cc2c(O)c3c(c(O)c2[C@@H](O[C@H]2C[C@H](N)[C@H](O)[C@H](C)O2)C1)C(=O)c1ccccc1C3=O", "nuclear beta-catenin stimulation": "18.6% (active)"}, {"smiles": "C=CCc1ccccc1OCC(O)CNC(C)C", "note": "(centres undefined)", "nuclear beta-catenin stimulation": "0.1%"}, {"smiles": "Cc1[nH]c(=O)c(C#N)cc1-c1ccncc1", "nuclear beta-catenin stimulation": "0.1%"}, {"smiles": "Nc1c2c(nc3ccccc13)CCCC2O", "note": "(centres undefined)", "nuclear beta-catenin stimulation": "-0.8%"}, {"smiles": "Nc1nc2c(ncn2COC(CO)CO)c(=O)[nH]1", "nuclear beta-catenin stimulation": "1.2%"}, {"smiles": "CCN1CCC[C@H]1CNC(=O)c1c(O)c(Cl)cc(Cl)c1OC", "nuclear beta-catenin stimulation": "0.6%"}, {"smiles": "Cc1cccc(C)c1NC(=O)C(C)N", "note": "(centres undefined)", "nuclear beta-catenin stimulation": "0.2%"}, {"smiles": "Nc1nnc(-c2cccc(Cl)c2Cl)c(N)n1", "nuclear beta-catenin stimulation": "0.7%"}, {"smiles": "NNc1nncc2ccccc12", "nuclear beta-catenin stimulation": "-0.9%"}, {"smiles": "CCN1CCCC1CNC(=O)c1cc(S(=O)(=O)CC)c(N)cc1OC", "note": "(centres undefined)", "nuclear beta-catenin stimulation": "-0.8%"}, {"smiles": "C=Cc1c(C)c2cc3[nH]c(cc4nc(cc5nc(cc1[nH]2)C(C)=C5CCC(=O)O)C(CCC(=O)O)=C4C)c(C)c3C=C", "nuclear beta-catenin stimulation": "-3.7%"}, {"smiles": "Clc1ccc2nsnc2c1NC1=NCCN1", "nuclear beta-catenin stimulation": "0.6%"}, {"smiles": "COc1cc(C(=O)OCCCN2CCCN(CCCOC(=O)c3cc(OC)c(OC)c(OC)c3)CC2)cc(OC)c1OC", "nuclear beta-catenin stimulation": "1.3%"}, {"smiles": "CCc1c(C)[nH]c2c1C(=O)C(CN1CCOCC1)CC2", "note": "(centres undefined)", "nuclear beta-catenin stimulation": "-1.2%"}, {"smiles": "COc1ccccc1N1CCN(CC(O)COc2cccc3ccccc23)CC1", "note": "(centres undefined)", "nuclear beta-catenin stimulation": "1.5%"}, {"smiles": "CN(C)CC[C@@H](c1ccc(Cl)cc1)c1ccccn1", "nuclear beta-catenin stimulation": "-1.2%"}, {"smiles": "CN(C)CCOC(=O)COc1ccc(Cl)cc1", "nuclear beta-catenin stimulation": "-0.6%"}, {"smiles": "Brc1c(NC2=NCCN2)ccc2nccnc12", "nuclear beta-catenin stimulation": "0.3%"}, {"smiles": "O=C1N(c2ccccc2)c2ccccc2C1(Cc1ccncc1)Cc1ccncc1", "nuclear beta-catenin stimulation": "0.2%"}, {"smiles": "CN(Cc1cnc2nc(N)nc(N)c2n1)c1ccc(C(=O)N[C@@H](CCC(=O)O)C(=O)O)cc1", "nuclear beta-catenin stimulation": "74% (active)"}, {"smiles": "Nc1ccn([C@H]2CC[C@@H](CO)O2)c(=O)n1", "nuclear beta-catenin stimulation": "-1%"}, {"smiles": "CCN1CCC[C@H]1CNC(=O)c1cc(S(N)(=O)=O)ccc1OC", "nuclear beta-catenin stimulation": "-1.5%"}, {"smiles": "Oc1ccc(C2CNCCc3c2cc(O)c(O)c3Cl)cc1", "note": "(centres undefined)", "nuclear beta-catenin stimulation": "1.1%"}, {"smiles": "Cc1ccc(C(=O)Nc2ccc(S(=O)(=O)O)c3cc(S(=O)(=O)O)cc(S(=O)(=O)O)c23)cc1NC(=O)c1cccc(NC(=O)Nc2cccc(C(=O)Nc3cc(C(=O)Nc4ccc(S(=O)(=O)O)c5cc(S(=O)(=O)O)cc(S(=O)(=O)O)c45)ccc3C)c2)c1", "nuclear beta-catenin stimulation": "-3.6%"}, {"smiles": "NC1CCN(c2cccc(Cl)n2)CC1", "nuclear beta-catenin stimulation": "-1.8%"}, {"smiles": "COc1ccc(C2CNC(=O)C2)cc1OC1CCCC1", "note": "(centres undefined)", "nuclear beta-catenin stimulation": "-0.2%"}, {"smiles": "CNCC(O)c1ccc(O)c(O)c1", "note": "(centres undefined)", "nuclear beta-catenin stimulation": "-1.1%"}, {"smiles": "CNC[C@H](O)c1cccc(O)c1", "nuclear beta-catenin stimulation": "1.9%"}, {"smiles": "Cc1scc2c1N(C(=O)CN1CCN(C)CC1)c1ccccc1NC2=O", "nuclear beta-catenin stimulation": "1%"}, {"smiles": "C=CC(N)CCC(=O)O", "note": "(centres undefined)", "nuclear beta-catenin stimulation": "1.7%"}, {"smiles": "OCc1cc(C(O)CNCCCCCCOCCCCc2ccccc2)ccc1O", "note": "(centres undefined)", "nuclear beta-catenin stimulation": "2.7%"}, {"smiles": "C[N+](C)(C)CCCCCC[N+](C)(C)C", "nuclear beta-catenin stimulation": "-0.3%"}]}]}
